The text below walks through data of PubChem BioAssay (NCI).

Some test systems named below: SR leukemia; RPMI-8226 leukemia; OVCAR-8 ovarian; OVCAR-5 ovarian; OVCAR-4 ovarian; SK-OV-3 ovarian; IGROV1 ovarian; OVCAR-3 ovarian; HS 578T breast; NCI/ADR-RES ovarian.
Common to all, as to assay: NCI-60 one-dose screen, 48 h (100 = growth as untreated, 0 = no growth, -100 = all killed)
Common to all, as to conditions: 10 µM

This is part of a sample that, as a whole, favours compounds with a hit. Of some 83,000 tested, about 20% had one in any assay.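 Single-concentration screen, 48 h exposure, 96-well plates. Endpoint: percent growth. Below 10 = active.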 A number with no mark means an inactive call. Calls of active or inactive are those of the source.

`O=C1/C(=C/c2ccc([N+](=O)[O-])s2)Oc2cc(Cl)ccc21`: the growth was 8.31% (active) in the test with SR leukemia; -14.7% (active) with RPMI-8226 leukemia; -25.5% (active) with OVCAR-8 ovarian; 53% in the test on OVCAR-5 ovarian; 3.28% (active) in the test on OVCAR-4 ovarian; 88.8% in the test on SK-OV-3 ovarian. Further, the growth is -60.9% (active) in the test with IGROV1 ovarian, -76.8% (active) in the test on OVCAR-3 ovarian, 1.22% (active) with HS 578T breast and 24% in the test with NCI/ADR-RES ovarian.
As for `COc1ccc2nc3cc(Cl)ccc3c(Nc3cc(CN4CCCC4)c(O)c(CN4CCCC4)c3)c2n1`, the growth was -18.6% (active) with SR leukemia; -3.6% (active) in the test on RPMI-8226 leukemia; 10.5% with OVCAR-8 ovarian; 6.64% (active) with OVCAR-5 ovarian; -16.3% (active) in the test on OVCAR-4 ovarian; 29.8% with SK-OV-3 ovarian. The growth in the test on IGROV1 ovarian is 27.6%; in the test on OVCAR-3 ovarian, 23.9%; in the test on HS 578T breast, 15.5%; with NCI/ADR-RES ovarian, 10.1%.
Take `COc1cc(NC(=O)Nc2cnc(Nc3ccc(N4CCOCC4)cc3)nc2Oc2cccc(OC)c2)cc(OC)c1`: the growth is 46.1% in the test on SR leukemia; 53.3% with RPMI-8226 leukemia; -10.8% (active) in the test on OVCAR-8 ovarian; 96.5% in the test with OVCAR-5 ovarian; 13.7% in the test on OVCAR-4 ovarian; 42.2% in the test on SK-OV-3 ovarian. In addition, the growth in the test with IGROV1 ovarian is 43.4%; in the test on OVCAR-3 ovarian, 41.7%; in the test on HS 578T breast it was 23.2%; in the test on NCI/ADR-RES ovarian it was 61%.
For `COc1ccc(/C=C2\CCCC3=C2N=C2SC(C)=CN2C3c2ccc(OC)cc2)cc1` (stereo not given), the growth with SR leukemia was 100%; in the test on RPMI-8226 leukemia, 71.2%; with OVCAR-8 ovarian it was 95.2%; in the test with OVCAR-5 ovarian, 105%; with OVCAR-4 ovarian, 97%; in the test on SK-OV-3 ovarian, 101%. Further, the growth is 111% in the test with IGROV1 ovarian, 102% with OVCAR-3 ovarian, 91% in the test on HS 578T breast and 96.3% in the test on NCI/ADR-RES ovarian.
With `NS(=O)(=O)c1ccc(N2N=C(c3ccccc3)CCC2=O)cc1`, the growth is 66.5% in the test on SR leukemia; 94.5% in the test on RPMI-8226 leukemia; 98% in the test on OVCAR-8 ovarian; 112% in the test on OVCAR-5 ovarian; 95.8% with OVCAR-4 ovarian; 113% with SK-OV-3 ovarian. The growth in the test with IGROV1 ovarian is 105%; with OVCAR-3 ovarian, 158%; with HS 578T breast, 113%; in the test on NCI/ADR-RES ovarian, 98%.
`CC(C)(C)OC(=O)N1CCc2c(sc3ncnc(N/N=C/c4cccc5ccccc45)c23)C1`: the growth was 24.1% in the test with SR leukemia; 2.4% (active) with RPMI-8226 leukemia; 27.6% with OVCAR-8 ovarian; 31.8% in the test on OVCAR-5 ovarian; 33.4% in the test on OVCAR-4 ovarian; 37% in the test on SK-OV-3 ovarian. Moreover, the growth in the test on IGROV1 ovarian is 26.9%; in the test on OVCAR-3 ovarian, 46.4%; in the test on HS 578T breast it was 17.2%; in the test on NCI/ADR-RES ovarian, 8.76% (active).
For the compound `CNC(=O)c1cc(Oc2ccc3c(c2)sc2nc(-c4ccc(N)cc4)cn23)ccn1`, the growth in the test on SR leukemia was 28.3%; in the test with RPMI-8226 leukemia it was 40.5%; in the test on OVCAR-8 ovarian it was 10.9%; with OVCAR-5 ovarian, 64.2%; in the test with OVCAR-4 ovarian it was 59.7%; in the test on SK-OV-3 ovarian, 21.2%. Also, the growth in the test on IGROV1 ovarian is 31.6%; with OVCAR-3 ovarian, 1.42% (active); in the test on HS 578T breast, 54.9%; in the test with NCI/ADR-RES ovarian it was 11.2%.
`C1CN(CC2CCC(CN3CCOCC3)O2)CCO1` (stereo not given): the growth with SR leukemia was 61.7%; in the test with RPMI-8226 leukemia, 92.3%; in the test with OVCAR-8 ovarian, 104%; in the test on OVCAR-5 ovarian, 109%; in the test on OVCAR-4 ovarian, 107%; in the test on SK-OV-3 ovarian it was 90.2%. The growth with IGROV1 ovarian is 108%; in the test with OVCAR-3 ovarian, 112%; in the test with HS 578T breast, 104%; in the test on NCI/ADR-RES ovarian it was 101%.
As for `COc1cc(-c2csc(NC(=O)Nc3cc(C(F)(F)F)cc(C(F)(F)F)c3)n2)cc(OC)c1OC`, the growth is 16.5% with SR leukemia; -6.92% (active) in the test with RPMI-8226 leukemia; 19.4% in the test with OVCAR-8 ovarian; 30.4% with OVCAR-5 ovarian; 21.1% with OVCAR-4 ovarian; 0.491% (active) in the test on SK-OV-3 ovarian. Also, the growth in the test on IGROV1 ovarian was 35.1%; in the test with OVCAR-3 ovarian, -3.97% (active); with HS 578T breast, 31.2%; in the test on NCI/ADR-RES ovarian, 10.4%.
With `CC[C@@H](C(=O)[C@@H](C)[C@@H](O)[C@H](C)[C@@H]1O[C@@H]([C@@H](CC)C(=O)O)CC[C@@H]1C)C1O[C@]2(C=CC(=O)[C@]3(CC[C@@](C)([C@H]4CC[C@](O)(CC)[C@H](C)O4)O3)O2)[C@H](C)C[C@@H]1C` (stereo not given in full), the growth with SR leukemia was 31.3%; in the test on RPMI-8226 leukemia, 4.99% (active); with OVCAR-8 ovarian, 44.4%; in the test on OVCAR-5 ovarian it was 56.1%; in the test on OVCAR-4 ovarian, 47.7%; with SK-OV-3 ovarian it was 69.1%. For the same compound, the growth is 48.4% in the test on IGROV1 ovarian, 27.2% with OVCAR-3 ovarian, 30.6% in the test on HS 578T breast and 40% with NCI/ADR-RES ovarian.
`CC(C)Cc1ccc([C@H](C)C(=O)O)cc1`: the growth with SR leukemia is 99.9%; with RPMI-8226 leukemia it was 115%; in the test with OVCAR-8 ovarian it was 107%; in the test with OVCAR-5 ovarian, 107%; in the test on OVCAR-4 ovarian, 115%; in the test with SK-OV-3 ovarian, 119%. Besides, the growth in the test on IGROV1 ovarian was 116%; with OVCAR-3 ovarian, 111%; in the test with HS 578T breast, 110%; with NCI/ADR-RES ovarian, 108%.
